# Reference: PubChem BioAssay (NCI)
# About 83,000 compounds went through this panel and 20% of them were active in at least one assay; those are over-represented in the sample as a whole.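 Results are percent growth after 48 hours of single-concentration exposure. 100 means growth as in untreated cells, lower positive values show inhibition; negative values down to -100 show cell death.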 Active and inactive are the calls of the source. How the source made its calls: active means growth percent below 10; inactive means the rest.
# Test system: SF-295 CNS
# Experiment: NCI-60 one-dose screen, 48 h (100 = growth as untreated, 0 = no growth, -100 = all killed)
# Details: 10 µM
row,SMILES,growth
1,CC(C)COC(=O)COC(=O)OCCOCCOC(=O)OCC(=O)OCC(C)C,115% (inactive)
2,S=C(Nc1ccccc1)N1CCCCC1,98.2% (inactive)
3,O=C(O)CCCc1ccccc1,110% (inactive)
4,COc1cc(OC)c2ccc(=O)oc2c1,100% (inactive)
5,Cc1cc(=O)[nH]c(NN=C2CCCC2)n1,108% (inactive)
6,Nc1ccc(C(=O)c2ccc(N)c(Br)c2)cc1Br,17.6% (inactive)
7,CCCC(=O)c1cc(C)ccc1OC,125% (inactive)
8,Nc1ccc(NC(=O)c2cccc(N)c2)cc1,92.5% (inactive)
9,O=C(N/N=C/c1ccccc1O)Nc1nn[nH]n1,102% (inactive)
10,CCOC(=O)/C(C#N)=C/c1cccc(C)c1,97.9% (inactive)
11,c1ccc(/C(=N\N=C(/c2ccccc2)c2cccs2)c2cccs2)cc1,95.8% (inactive)
12,CC1=CC(=O)c2ccccc2C1=O,109% (inactive)
13,COC(=O)Nc1nc2ccc(C(=O)c3cccs3)cc2[nH]1,-9.66% (active)
14,CCOC(=O)C(C#N)Cc1ccccc1 (configuration not stated),104% (inactive)
15,Cc1nc2ccccc2c2nnc(SCC(=O)N(Cc3ccccc3)c3ccccc3)n12,88.2% (inactive)
16,CC1=C(/C=C/C(C)=C/C=C/C(C)=C/CO)C(C)(C)CCC1,110% (inactive)
17,CC(=O)Nc1cccc(Cl)c1C,105% (inactive)
18,COc1cc([C@@H]2c3cc4c(cc3[C@H](O)[C@H]3COC(=O)[C@H]23)OCO4)cc(OC)c1OC,-14.1% (active)
19,CC1CCC(C(=O)O)N1 (configuration not stated),101% (inactive)

# Test system: SF-539 CNS
# Experiment: as above
# Details: 10 µM
row,SMILES,growth
1,COCCCC/C(=N\OCCN)c1ccc(C(F)(F)F)cc1,109% (inactive)
2,Cc1ccccc1N=C(c1ccccc1)C1C(=O)c2ccccc2C1=O,77.8% (inactive)
3,O=C(O)C(c1ccccc1)C(O)c1ccccc1 (configuration not stated),98.4% (inactive)
4,CC(C)(C)c1cc(O)c(C(C)(C)C)cc1O,86.1% (inactive)
5,O=C(CCNNC(=O)c1ccncc1)NCc1ccccc1,95.4% (inactive)
6,CCCNc1ccc(C2=NCCCN2)cc1,102% (inactive)
7,O=[N+]([O-])c1ccc(O)c(S(=O)(=O)O)c1,100% (inactive)
8,O=C(O)c1cccc([N+](=O)[O-])c1O,114% (inactive)
9,C/C=C/CC(C)C(O)C1C(=O)NC(CC)C(=O)N(C)CC(=O)N(C)C(CC(C)C)C(=O)NC(C(C)C)C(=O)N(C)C(CC(C)C)C(=O)NC(C)C(=O)NC(C)C(=O)N(C)C(CC(C)C)C(=O)N(C)C(CC(C)C)C(=O)N(C)C(C(C)C)C(=O)N1C (configuration not stated),-1.51% (active)
10,O=[N+]([O-])c1ccc(N=Nc2ccccc2)cc1,98.8% (inactive)
11,O=C(CC(=O)c1ccccc1O)c1ccccc1,95.5% (inactive)
12,CCn1c(=O)n(C)c2c(=O)n(C)c(=O)n(C)c21,106% (inactive)
13,CCCCCCCCCCCCCCCCC1CC(=O)OC1=O (configuration not stated),104% (inactive)
14,O=C1c2ccccc2C(=O)N1OCc1ccccc1,102% (inactive)
15,C[C@@H](c1ccccc1)[C@@H](C(=O)O)c1ccccc1,96.5% (inactive)
16,CC(=O)C1CCCCC1,111% (inactive)
17,Nc1ccc(CC(=O)O)c(N)c1,102% (inactive)

row,SMILES,growth
1,CN(C)c1ccc(CNC(C(=O)c2ccccc2)c2ccccc2)cc1 (configuration not stated),111% (inactive)
2,CC(C)COC(=O)COC(=O)OCCOCCOC(=O)OCC(=O)OCC(C)C,80.5% (inactive)
3,S=C(Nc1ccccc1)N1CCCCC1,96.7% (inactive)
4,O=C(O)CCCc1ccccc1,120% (inactive)
5,COc1cc(OC)c2ccc(=O)oc2c1,106% (inactive)
6,Cc1cc(=O)[nH]c(NN=C2CCCC2)n1,107% (inactive)
7,Nc1ccc(C(=O)c2ccc(N)c(Br)c2)cc1Br,-11.2% (active)
8,CCCC(=O)c1cc(C)ccc1OC,94.9% (inactive)
9,Nc1ccc(NC(=O)c2cccc(N)c2)cc1,96.3% (inactive)
10,O=C(N/N=C/c1ccccc1O)Nc1nn[nH]n1,96.9% (inactive)
11,CCOC(=O)/C(C#N)=C/c1cccc(C)c1,95.1% (inactive)
12,c1ccc(/C(=N\N=C(/c2ccccc2)c2cccs2)c2cccs2)cc1,111% (inactive)
13,Nc1ccccc1C(=O)Nc1ccc(Cl)cc1Cl,94.4% (inactive)
14,CC1=CC(=O)c2ccccc2C1=O,104% (inactive)
15,COC(=O)Nc1nc2ccc(C(=O)c3cccs3)cc2[nH]1,10.3% (inactive)
16,CCOC(=O)C(C#N)Cc1ccccc1 (configuration not stated),114% (inactive)
